Data on 64 compounds can be found in PubChem BioAssay AID1259343 (VanderVen Lab, College of Veterinary Medicine, Cornell …, 2017).

For orientation: inhibition means the drop in the measured response relative to a control, in per cent.

The campaign covered roughly 6,200 compounds. About 2,900 (47%) were called active. The set was probably picked from earlier hits. The list shows a part of the results. Values without a mark were called inactive. Rule as the data show it: active = inhibition above about 50%; inactive = the rest.

This assay can be described thus: Mycobacterium tuberculosis growth inhibition, primary screen (AID 1259343). Conditions: inhibition: at 10 µM, active compounds read high; outcome: 10 uM.
Take `COc1ccc(/C=C(/C#N)c2c[nH]c3ccccc23)cc1`: the inhibition was 33.9%.

As for `Cc1ccc(NCc2nsc(N(C)C)n2)c(F)c1`, the inhibition was 51% (active).

`COc1ccc(-c2cc(CNC(=O)C3CC3)no2)cc1`: the inhibition was 30.7%.

Turning to `S=c1oc(-c2sc3ccccc3c2Cl)nn1CN1CCOCC1`, the inhibition is 1.82%.

Consider `CCOc1cccc(OCc2nc(-c3ccco3)oc2C)c1`, for which the inhibition was 75.2% (active).

Turning to `O=C(COc1ccccc1)N1CCc2ccc(O)cc2C1`, the inhibition was 68.5% (active).

Take `COc1ccc(C2=NOC(c3ccc(C)cc3)C2)cc1` (centres undefined): the inhibition was 22.2%.

For `CC1OC(=O)[C@@H](C(C)C)NC(=O)C(C(C)C)OC(=O)[C@H](C(C)C)NC(=O)C(C)OC(=O)[C@@H](C(C)C)NC(=O)C(C(C)C)OC(=O)[C@H](C(C)C)NC(=O)C(C)OC(=O)[C@@H](C(C)C)NC(=O)C(C(C)C)OC(=O)[C@H](C(C)C)NC1=O` (some centres undefined), the inhibition is 101% (active).

As for `COCC(=O)N1CCC(C(=O)Nc2ccc(-c3cccc(C)c3)cc2)CC1`, the inhibition result is “inactive”.

Regarding `C=C(C)CN(C)C(=O)c1coc(COc2ccc3c(c2)OCO3)n1`, the inhibition was 26.6%.

Regarding `O=C1C(=Cc2cccs2)CCCC1=Cc1cccs1`, the inhibition was 91.6% (active).

`CCCc1cc(=O)[nH]c(-n2nc(C)cc2NC(=O)c2ccccc2[N+](=O)[O-])n1`: the inhibition was 101% (active).

Consider `CCOc1ccc(CSc2n[nH]c(-c3ccccn3)n2)nc1`, for which the inhibition was 99.6% (active).

Take `CCN=c1scc(-c2ccc(F)cc2)n1N=Cc1ccc2c(c1)OCCO2`: the inhibition is 4%.

On to `CNC(=O)COc1ccc(-c2ccccc2Cl)cc1`, for which the inhibition was 72.2% (active).

For the compound `Fc1ccccc1CC1CCN(Cc2nc(-c3cccs3)no2)CC1`, the inhibition was 83.9% (active).

Consider `S=c1nnc2c3ccccc3[nH]c2n1CCc1ccccc1`, for which the inhibition was 18%.

`C=CCN(C(=O)c1ccc(-c2ccc3c(c2)OCCO3)s1)C1CCCCC1`: the inhibition is 45.7%.

Consider `N#Cc1ccc(S(=O)(=O)N2CCC(Cc3ccc(F)cc3)CC2)cc1`, for which the inhibition is 60.9% (active).

As to `Cc1cccc(-c2nc3c(NCc4cccc(N(C)C)c4)nccc3[nH]2)c1`, the inhibition is 76.8% (active).

As to `CCN(CC)CCN(C(=O)c1ccnn1CC)c1nc2c(C)c(Cl)ccc2s1`, the inhibition is 38.3%.

In the case of `CCCNC(=O)C1(C)CCN(Cc2csc(-c3ccc(Cl)cc3)n2)C1` (centres undefined), the inhibition was 30.7%.

With `Cc1ccc(OCC(O)Cn2c(C)nc3sc4c(c3c2=O)CCC4)cc1` (centres undefined), the inhibition was 64.5% (active).

Take `O=C(CCl)Nc1nc(-c2c[nH]c3ccccc23)cs1`: the inhibition is -41.1%.

With `Cc1c(NC(=S)NC(=O)c2ccc(Br)o2)c(=O)n(-c2ccccc2)n1C`, the inhibition is -13.3%.

Regarding `CCN1CCc2c(sc(NC(=O)c3ccc(OC)cc3)c2-c2nc3ccccc3s2)C1`, the inhibition result was “inactive”.

In the case of `S=C(c1ccc(-c2ccc(Cl)c(Cl)c2)o1)N1CCOCC1`, the inhibition is 19.5%.

Take `COc1cccc2c1OCCCN(Cc1nc(Cc3ccccc3Cl)no1)C2`: the inhibition was 14.3%.

Turning to `O=C(Oc1ccccc1C(=O)O)c1ccccc1O`, the inhibition entry was “inactive”.

Take `Nc1cc([N+](=O)[O-])ccc1NS(=O)(=O)c1ccc(Cl)cc1`: the inhibition was -52.1%.

With `CCCC(C)NC(=O)CSc1nnc(Nc2ccc(CC)cc2)s1` (centres undefined), the inhibition is 84.9% (active).

As for `O=C(Cc1cc(-c2ccc(F)cc2)on1)NCCC1=CCCCC1`, the inhibition was 36.7%.

Consider `COc1cc(C(=O)Nc2cc(Cl)ccc2N2CCSCC2)ccc1C`, for which the inhibition was 12.9%.

Turning to `NCCOB(c1ccccc1)c1ccccc1`, the inhibition is 101% (active).

On to `CCOc1nc(C#N)nc(N2CCOCC2)n1`, for which the inhibition was 22.3%.

Consider `O=C(Nc1cccc2ncccc12)C1CC2CCCC(C1)C2=O` (centres undefined), for which the inhibition was -15.1%.

For `CCCC(Nc1nc(-c2cccnc2)nc2c1cnn2C)c1cccs1` (centres undefined), the inhibition is 27.3%.

For `COC(=O)c1ccc(CSc2n[nH]c(=S)s2)o1`, the inhibition result was “inactive”.

As for `CN(CC(F)(F)C(F)F)S(=O)c1ccc2ccccc2c1` (centres undefined), the inhibition was 49%.

For the compound `COc1ccc(-n2nnc3c(SCc4cccc(F)c4)ncnc32)cc1`, the inhibition was 88.2% (active).

For the compound `c1ccc(-c2nc(Nc3ccc4c(c3)OCCO4)c3ccccc3n2)cc1`, the inhibition was -17%.

For the compound `N#Cc1ncn(Cc2nc3scc(-c4ccc(Br)cc4)c3c(=O)[nH]2)n1`, the inhibition is 50.4% (active).

Consider `CC(NC(=O)c1c(O)nc2sccn2c1=O)c1ccccc1` (centres undefined), for which the inhibition was 90.9% (active).

For the compound `O=C(c1cc(COc2cccc(C(F)(F)F)c2)on1)N1CCCC(CCCO)C1` (centres undefined), the inhibition was 47.5%.

In the case of `CN=c1scc(-c2cc(Cl)ccc2Cl)n1N=Cc1ccc(O)cc1O`, the inhibition was 65.9% (active).

Take `COc1ccc(/C=N\Nc2nc(-c3ccc4c(c3)OCCO4)cs2)cc1OC`: the inhibition is 85.6% (active).

For the compound `O=C(NCc1cccs1)c1cc(Br)ccc1F`, the inhibition is 83.2% (active).

For the compound `CN(N=Cc1ccc([N+](=O)[O-])o1)c1ccccc1`, the inhibition is -45.3%.

With `Cc1cc(NC(=O)Cc2ccccc2)n(-c2nc(C)c(C)c(=O)[nH]2)n1`, the inhibition was 99.4% (active).

Take `CC(C)c1ccc(S(=O)(=O)NCC2CCCO2)cc1` (centres undefined): the inhibition is -25.1%.

Take `CCCc1ccc(NC(=O)c2cnc(C)cn2)cc1`: the inhibition was 100% (active).

For the compound `FC(F)(F)c1cccc(Cc2noc(CN3CCC(OCc4ccccn4)CC3)n2)c1`, the inhibition was 32%.

As to `O=C(O)c1ccc(Oc2cccc(Br)c2)cc1`, the inhibition was 91.5% (active).

Regarding `CN(C)c1cc(-c2noc(Cc3ccccc3Cl)n2)ccn1`, the inhibition was 67% (active).

Regarding `CCOc1ccc(OCCCCOc2ccccc2[N+](=O)[O-])cc1`, the inhibition was 83.2% (active).

As for `CC(C(=O)O)c1ccc2c(c1)[nH]c1ccc(Cl)cc12` (centres undefined), the inhibition was 86% (active).

For `COc1ccc(CNC(=O)Nc2ncc([N+](=O)[O-])s2)cc1`, the inhibition is 11.6%.

Turning to `CNC(=O)c1ccc(OCc2cccc(F)c2)cc1`, the inhibition is 78.6% (active).

Turning to `COc1ccc(/C=C/C(=O)NNC(=O)COc2ccc(C)cc2)cc1`, the inhibition is 95.6% (active).

`O=[N+]([O-])c1cc(NS(=O)(=O)c2cc(Cl)cc(Cl)c2)ccc1Cl`: the inhibition is 21.6%.

As to `O=c1c(-c2ccc(O)cc2)coc2cc(O)cc(O)c12`, the inhibition is 50.5% (active).

As for `CCOC(=O)NC(O)C(F)(F)C(F)(F)C(F)(F)C(F)(F)C(F)(F)C(F)F` (centres undefined), the inhibition was 27.7%.

`C=CCn1c(=NC(=O)c2ccc(OC)cc2)sc2cccc(OC)c21`: the inhibition was 39.7%.

Regarding `Cc1ccc(CSc2nc(CC(=O)NCCC(C)C)cs2)cc1`, the inhibition is 5.27%.
